Measurements taken from PubChem BioAssay AID995 (National Center for Advancing Translational Sciences (NCATS), 2007).
The campaign covered roughly 72,000 compounds. About 710 (0.99%) were called active. Entries that show only a call come without a potency. Roughly 7% stayed inconclusive and do not appear here. The sample holds actives, similar compounds and a random draw of the others, so the mix is not that of the screen. A number with no mark means an inactive call. Calls come from the whole dose curve; as a rule, active = well fitted inhibition curve with a large enough effect; inconclusive = small, poorly fitted or top-dose-only effect; inactive = no such curve, though single readings can be large or run the other way.

assay: qHTS Assay for Inhibitors of the ERK Signaling Pathway using a Homogeneous Screening Assay; settings: HEK293-V1b, vasopressin-stimulated pERK AlphaScreen; series mostly up to 57.5 µM; note: nearly all actives have a fitted effect of over 55% in size
Outline: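 qHTS, compounds titrated on V1b-expressing HEK293 cells. Preincubation 30 min at 37C, vasopressin 25 nM for 5 min, lysis 10 min, bead incubation 5 hr at room temperature.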
Potency is the fitted concentration of half-maximal effect.

Which activity, negative = inhibition does the source give for `CO[C@H]1COC(=O)[C@@H](OCc2ccccc2)/C=C\[C@H](C)[C@@H](OC)COC(=O)[C@H](OCc2ccccc2)/C=C\[C@@H]1C` here?
The activity, negative = inhibition was 30% [at 11.5 µM].

With `CC1OC(OCC2OC(Oc3c(-c4ccc(O)c(O)c4)oc4cc(O)cc(O)c4c3=O)C(O)C(O)C2O)[C@@H](O)C(O)C1O` (some centres undefined) as the compound, how does the Potency read?
The Potency was “inactive”.

With `CC(=O)OCC(=O)[C@@]1(O)CCC2C3CCC4=CC(=O)CC[C@]4(C)C3C(=O)C[C@]21C` (some centres undefined) as the compound, how does the Potency read?
Its Potency is “inactive”.

With `Fc1ccc(Br)cc1/C=N/n1cnnc1` as the compound, how does the Potency read?
Its Potency is “inactive”.

With `Cc1ccnc(N2CCC(C(=O)NC3CCCCCC3)CC2)n1` as the compound, how does the Potency read?
The Potency was “inactive”.

For `Cc1ccc(-c2nn(CC(C)(C)C)c3ncnc(N)c23)cc1`, which Potency is on record?
The Potency was 7.94 µM (active).

For `Cc1ccnc(-n2sc3ccccc3c2=O)n1`, which Potency is on record?
The Potency was 39.8 µM (active).

Which Potency does the source give for `CCCCNc1nc(C)nc2c1nc(-c1ccccc1)n2CCCCN(CC)CC` here?
Its Potency is “inactive”.

With `FC(F)(F)c1ccc(CN2C[C@@H]3C(c4ccccc4)C4(c5ccccc5)CC3(C4)[C@H]2c2ccccc2)cc1` (some centres undefined) as the compound, how does the Potency read?
The Potency was “inactive”.

With `Cc1cnc(CNc2cc(-c3c(C)noc3C)ncn2)cn1` as the compound, how does the Potency read?
Its Potency is “inactive”.

For `COC(=O)[C@@H]1C[C@@]2(O)[C@H](O)[C@H](O)[C@H](O)C[C@H]2N1CC1CCCCC1`, which Potency is on record?
The Potency was “inactive”.

With `CC(C)=CC1C(C(=O)O)C1(C)C` (centres undefined) as the compound, how does the Potency read?
The Potency was “inactive”.

With `Oc1cc(O)c2c(c1)OC(c1ccc(O)c(O)c1)C(O)C2` (centres undefined) as the compound, how does the Potency read?
The Potency was “inactive”.

For `NCCNCC1CCNCC1`, which activity, negative = inhibition is on record?
The activity, negative = inhibition was -16% [at 11.5 µM].

For `c1ccc(CCN2CCN=C2Cc2ccccc2)cc1`, which activity, negative = inhibition is on record?
Its activity, negative = inhibition is 9.2% [at 11.5 µM].

For `Cn1c(=O)[nH]c(=O)c2c1nc(Br)n2CCCCSc1nc2ccccc2o1`, which Potency is on record?
The Potency was 31.6 µM (active).

Which Potency does the source give for `COCCn1c(=O)c(CCc2ccccc2)nc2cnc(N3CCNCC3)nc21` here?
Its Potency is “inactive”.

With `CCC1=C(OC(=O)N(CC)CC)N2C(=O)OC(=NCC3CC3)[C@]2(C)[C@H]2C1=CC[C@H]1C(=O)N(CC(=O)OC)C(=O)[C@H]12` as the compound, how does the Potency read?
Its Potency is “inactive”.

Which Potency does the source give for `Cc1ccccc1NC(=O)CNc1ccccc1N1CCCCC1` here?
Its Potency is “inactive”.

With `O=C(NCCCN1CCN(C2CCCCC2)CC1)Nc1ccccc1C(F)(F)F` as the compound, how does the Potency read?
Its Potency is “inactive”.

For `Cn1cccc1C(=O)N1CCC2(CC1)CN(c1cccc(-c3ccccc3)c1)C2`, which Potency is on record?
Its Potency is “inactive”.

Which activity, negative = inhibition does the source give for `CO[C@H]1COC(=O)C/C=C\[C@H](C)COC(=O)[C@@H](OCc2ccccc2)/C=C\[C@@H]1C` here?
Its activity, negative = inhibition is 0.999% [at 11.5 µM].

With `CC1=C(C(=O)OCc2ccccc2)C(c2ccc(C(F)(F)F)cc2)NC(=O)N1CCCCCC(=O)O` (centres undefined) as the compound, how does the Potency read?
Its Potency is “inactive”.

With `Oc1ccc2c(c1)OCC1c3cc4c(cc3OC21)OCO4` (centres undefined) as the compound, how does the Potency read?
The Potency was “inactive”.

With `COc1cccc(Cn2c(=O)cnc3cncnc32)c1` as the compound, how does the Potency read?
The Potency was “inactive”.

Which Potency does the source give for `Cc1ccc(/C(=C/CN2CCCC2)c2ccccn2)cc1` here?
The Potency was “inactive”.

With `CC(C)=CCC/C(C)=C/CC/C(C)=C/CC/C(C)=C/CO` as the compound, how does the Potency read?
Its Potency is “inactive”.

With `O=C1NS(=O)(=O)c2ccccc21` as the compound, how does the Potency read?
Its Potency is “inactive”.

With `COCc1[nH]nc2c1C(C1C=CCCC1)C(C#N)=C(N)O2` (centres undefined) as the compound, how does the Potency read?
The Potency was “inactive”.

For `Cn1c(=O)c(-c2ccccc2)nc2cnc(N3CCNCC3)nc21`, which Potency is on record?
Its Potency is “inactive”.

With `c1nc(COc2nsnc2N2CCOCC2)cs1` as the compound, how does the Potency read?
Its Potency is “inactive”.

With `CC(C)NC[C@H](O)c1ccc2ccccc2c1` as the compound, how does the Potency read?
The Potency was “inactive”.

For `CC1C(O)CC2C(C(=O)O)=CO[C@@H](O[C@H]3OC(CO)C(O)C(O)C3O)C21` (some centres undefined), which Potency is on record?
Its Potency is “inactive”.

Which Potency does the source give for `c1ccc(COc2nsnc2N2CCOCC2)cc1` here?
The Potency was 25.1 µM (active).

Which Potency does the source give for `CCC1=C(OC(=O)N(CC)CC)N2C(=O)OC(=NCCc3c[nH]c4ccccc34)[C@]2(C)[C@H]2C1=CC[C@H]1C(=O)N(CC)C(=O)[C@H]12` here?
Its Potency is “inactive”.

With `Nc1nc2c(nc(Cl)n2C2OC(CO)C(O)C2O)c(=O)[nH]1` (centres undefined) as the compound, how does the Potency read?
The Potency was “inactive”.

Which Potency does the source give for `O=C(c1ccco1)N1CCN(C(=O)C2CC(c3ccc(F)cc3)=NO2)CC1` (centres undefined) here?
The Potency was “inactive”.

With `CCCCCCCCCCCC(=O)O[C@H](CC(=O)O)C[N+](C)(C)C` as the compound, how does the Potency read?
Its Potency is “inactive”.

For `COC(=O)[C@H]1[C@H]2C[C@H]3c4[nH]c5ccccc5c4CCN3C[C@@H]2CC[C@@H]1O`, which Potency is on record?
Its Potency is “inactive”.

For `COC(=O)[C@@H]1C[C@@]2(O)[C@H](O)[C@H](O)[C@H](O)C[C@H]2N1Cc1ccc(C)s1`, which Potency is on record?
Its Potency is “inactive”.

For `COc1ccccc1NC(=O)C1=C(C)NC2=C(C(=O)CCC2)C1c1ccc(C)o1` (centres undefined), which Potency is on record?
The Potency was “inactive”.

For `CCn1c(SCC(=O)Nc2nc3ccc(OC)cc3s2)nnc1-c1ccoc1C`, which Potency is on record?
The Potency was “inactive”.

Which Potency does the source give for `O=C(CSc1n[nH]c(-c2cccnc2)n1)Nc1ccnc2ccccc12` here?
The Potency was 20 µM (active).

For `CC1(C)OC2CC3C4CCC5=CC(=O)CCC5(C)C4(F)C(O)CC3(C)[C@]2(C(=O)CCl)O1` (some centres undefined), which Potency is on record?
Its Potency is “inactive”.
